For some of these results: Results with a measured potency or affinity are listed apart.

Drawing on ChEMBL document CHEMBL3988442, “University of Dundee, Small-Polar-MMV Screening Library” (2021), this text covers Percent Effect for eleven molecules.

Holding throughout (design): scale not given: direction of the effect not stated beside the values
Assay [1] has as its target Protein translocase subunit SecA (Escherichia coli (strain K12)) (UniProt P10408). Nature of the assay: Assay to Identify E. coli SecA ATPase Inhibitors. It is filed as functional. Particulars: 30 µM.
For assay [2], the target named is T1, Ubiquitin-activating enzyme e1, putative (Leishmania donovani (strain BPK282A1)) (UniProt E9BSI1).
T1 sequence (whole entry): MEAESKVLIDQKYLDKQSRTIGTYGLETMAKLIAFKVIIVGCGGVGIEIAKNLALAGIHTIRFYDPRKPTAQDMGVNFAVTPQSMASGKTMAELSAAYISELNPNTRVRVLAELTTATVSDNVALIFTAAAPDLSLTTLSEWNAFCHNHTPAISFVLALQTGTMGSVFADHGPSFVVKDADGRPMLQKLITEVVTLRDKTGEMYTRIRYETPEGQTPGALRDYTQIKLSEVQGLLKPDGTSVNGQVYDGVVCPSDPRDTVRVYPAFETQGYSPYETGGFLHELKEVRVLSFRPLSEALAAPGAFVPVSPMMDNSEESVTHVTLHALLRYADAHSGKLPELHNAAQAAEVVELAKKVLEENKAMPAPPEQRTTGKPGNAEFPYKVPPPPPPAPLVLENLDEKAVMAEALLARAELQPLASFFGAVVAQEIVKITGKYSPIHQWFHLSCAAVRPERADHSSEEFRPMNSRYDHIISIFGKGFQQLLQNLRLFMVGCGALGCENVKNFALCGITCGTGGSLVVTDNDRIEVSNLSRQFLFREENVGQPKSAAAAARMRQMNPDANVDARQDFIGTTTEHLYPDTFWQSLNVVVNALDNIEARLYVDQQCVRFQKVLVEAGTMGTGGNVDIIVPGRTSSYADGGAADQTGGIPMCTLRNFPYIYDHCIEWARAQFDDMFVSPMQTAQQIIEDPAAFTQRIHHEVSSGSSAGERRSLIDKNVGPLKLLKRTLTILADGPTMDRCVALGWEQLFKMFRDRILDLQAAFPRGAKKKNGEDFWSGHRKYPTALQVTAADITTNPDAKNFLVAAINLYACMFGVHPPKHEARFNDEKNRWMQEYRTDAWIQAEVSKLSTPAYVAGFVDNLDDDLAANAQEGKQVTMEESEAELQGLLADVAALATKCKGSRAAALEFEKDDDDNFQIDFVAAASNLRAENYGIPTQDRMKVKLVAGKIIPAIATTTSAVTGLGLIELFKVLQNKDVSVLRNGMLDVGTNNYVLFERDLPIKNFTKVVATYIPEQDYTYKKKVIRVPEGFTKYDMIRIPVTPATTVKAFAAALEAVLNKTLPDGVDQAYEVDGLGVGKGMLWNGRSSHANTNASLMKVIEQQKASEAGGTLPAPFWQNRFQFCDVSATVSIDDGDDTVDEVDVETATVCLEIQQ
Description: Leishmania donovani Ubiquitin Activating Enzyme (LdE1). It is filed as functional. To be noted: 30 µM.

The target in assay [3] is AMP-activated protein kinase, AMPK (Homo sapiens) (UniProt P54646+O43741+P54619+Q9UGJ0+Q9Y478+Q13131+Q9UGI9). Nature of the assay: AMP-dependent Kinase enzyme assay. An in vitro enzyme assay that detects ADP turnover that is directly proportional to AMPK activity. This uses naive AMPK that is activated during the assay with MK-8722. It is filed as functional. Particulars: 30 µM.

Assay [4] addresses Sialic acid-binding Ig-like lectin 9 (Homo sapiens) (UniProt Q9Y336). Nature of the assay: Hs-Siglec9 ALPHAscreen SOP 20170721. Particulars: 10 µM. (Bead proximity is the source of the signal in Alpha formats.)
Assay [5] deals with Trypanosoma cruzi. Description: Trypanosoma cruzi phosphomannomutase and mannose-1-phosphate guanylyltransferase assay. It is filed as functional. Particulars: 10 µM.
For assay [6], the target named is T2, Arginase-2, mitochondrial (Homo sapiens) (UniProt P78540).
T2 sequence (whole entry): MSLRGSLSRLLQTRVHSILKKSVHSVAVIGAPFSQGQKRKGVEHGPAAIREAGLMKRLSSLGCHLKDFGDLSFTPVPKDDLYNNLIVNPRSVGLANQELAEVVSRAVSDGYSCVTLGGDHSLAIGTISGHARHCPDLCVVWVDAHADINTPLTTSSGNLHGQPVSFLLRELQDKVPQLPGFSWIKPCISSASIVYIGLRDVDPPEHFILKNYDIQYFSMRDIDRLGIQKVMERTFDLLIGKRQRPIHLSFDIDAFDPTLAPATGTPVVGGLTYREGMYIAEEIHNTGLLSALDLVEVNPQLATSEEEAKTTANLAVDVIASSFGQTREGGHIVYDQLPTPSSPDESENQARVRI
Description: in vitro enzyme assay to detect the production of urea directly proportional to the activity of Arginase II. Note: in the data most compounds retested in dose-response had high values. It is filed as functional. Particulars: 33.3 µM.

The target in assay [7] is T3, Proteasome subunit beta (Trypanosoma cruzi) (UniProt O96673).
T3 sequence (whole entry): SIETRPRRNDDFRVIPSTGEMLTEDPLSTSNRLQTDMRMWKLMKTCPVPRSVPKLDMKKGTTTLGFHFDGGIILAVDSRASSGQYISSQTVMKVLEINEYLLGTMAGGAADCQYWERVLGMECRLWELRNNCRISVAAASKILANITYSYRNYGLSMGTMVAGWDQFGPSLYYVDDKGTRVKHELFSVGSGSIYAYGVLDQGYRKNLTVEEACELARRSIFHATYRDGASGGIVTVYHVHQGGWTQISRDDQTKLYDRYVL
Nature of the assay: Trypanosoma cruzi proteasome chymotrypsin-like activity (TcProtChymo) assay. Note: in the data most compounds retested in dose-response had high values. It is filed as functional. Particulars: 9.37 µM.

For assay [8], the species on record is Homo sapiens. Nature of the assay: To identify inhibition of the IFN signalling (Jak-Stat) pathway via expression of an eGFP reporter gene under the control of an IFN-stimulated response element (ISRE) containing MxA promoter. It is filed as functional. To be noted: 30 µM. A general note: In a reporter assay the amount or activity of a reporter protein is the signal.

Assay [9] has as its target T4, Tyrosyl-tRNA synthetase, putative (Trypanosoma cruzi (strain CL Brener)) (UniProt Q4DSP6).
T4 sequence (whole entry): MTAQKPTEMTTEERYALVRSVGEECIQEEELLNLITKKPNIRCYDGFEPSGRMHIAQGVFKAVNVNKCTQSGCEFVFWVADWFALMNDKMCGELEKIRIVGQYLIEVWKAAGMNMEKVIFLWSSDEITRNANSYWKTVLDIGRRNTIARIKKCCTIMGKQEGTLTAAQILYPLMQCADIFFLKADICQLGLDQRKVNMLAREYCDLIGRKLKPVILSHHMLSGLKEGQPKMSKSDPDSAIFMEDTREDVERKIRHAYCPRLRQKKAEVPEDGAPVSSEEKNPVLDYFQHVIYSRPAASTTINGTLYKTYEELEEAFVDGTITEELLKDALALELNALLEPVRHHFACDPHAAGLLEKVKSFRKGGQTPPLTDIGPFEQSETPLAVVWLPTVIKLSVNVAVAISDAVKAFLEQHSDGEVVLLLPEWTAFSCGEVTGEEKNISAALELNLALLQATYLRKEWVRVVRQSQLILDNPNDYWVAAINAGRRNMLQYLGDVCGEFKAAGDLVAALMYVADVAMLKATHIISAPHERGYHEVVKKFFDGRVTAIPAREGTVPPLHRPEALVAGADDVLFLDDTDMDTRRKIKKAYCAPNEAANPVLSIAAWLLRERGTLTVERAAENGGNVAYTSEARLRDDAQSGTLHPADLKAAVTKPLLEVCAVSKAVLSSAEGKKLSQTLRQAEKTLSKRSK
Nature of the assay: Trypanosoma cruzi tyrosyl tRNA synthetase (TcYRS) _High Tyrosine SOP. Note: in the data most compounds retested in dose-response had high values. It is filed as functional. To be noted: 30 µM.

In assay [10] the target is T4, Tyrosyl-tRNA synthetase, putative (Trypanosoma cruzi (strain CL Brener)). Description: Trypanosoma cruzi tyrosyl tRNA synthetase (TcYRS) SOP. It is filed as functional. Particulars: 30 µM.
The target of assay [11] is Chromo domain-containing protein 1 (Saccharomyces cerevisiae (strain ATCC 204508 / S288c) (Baker's yeast)) (UniProt P32657). Description: ScCHD-1 Enzyme Inhibition Assay. Note: in the data most compounds retested in dose-response had high values. To be noted: 30 µM. It is filed as functional.
Sequence of Chromo domain-containing protein 1 (Saccharomyces cerevisiae (strain ATCC 204508 / S288c) (Baker's yeast)) (P32657 whole entry, the tested form may be a part): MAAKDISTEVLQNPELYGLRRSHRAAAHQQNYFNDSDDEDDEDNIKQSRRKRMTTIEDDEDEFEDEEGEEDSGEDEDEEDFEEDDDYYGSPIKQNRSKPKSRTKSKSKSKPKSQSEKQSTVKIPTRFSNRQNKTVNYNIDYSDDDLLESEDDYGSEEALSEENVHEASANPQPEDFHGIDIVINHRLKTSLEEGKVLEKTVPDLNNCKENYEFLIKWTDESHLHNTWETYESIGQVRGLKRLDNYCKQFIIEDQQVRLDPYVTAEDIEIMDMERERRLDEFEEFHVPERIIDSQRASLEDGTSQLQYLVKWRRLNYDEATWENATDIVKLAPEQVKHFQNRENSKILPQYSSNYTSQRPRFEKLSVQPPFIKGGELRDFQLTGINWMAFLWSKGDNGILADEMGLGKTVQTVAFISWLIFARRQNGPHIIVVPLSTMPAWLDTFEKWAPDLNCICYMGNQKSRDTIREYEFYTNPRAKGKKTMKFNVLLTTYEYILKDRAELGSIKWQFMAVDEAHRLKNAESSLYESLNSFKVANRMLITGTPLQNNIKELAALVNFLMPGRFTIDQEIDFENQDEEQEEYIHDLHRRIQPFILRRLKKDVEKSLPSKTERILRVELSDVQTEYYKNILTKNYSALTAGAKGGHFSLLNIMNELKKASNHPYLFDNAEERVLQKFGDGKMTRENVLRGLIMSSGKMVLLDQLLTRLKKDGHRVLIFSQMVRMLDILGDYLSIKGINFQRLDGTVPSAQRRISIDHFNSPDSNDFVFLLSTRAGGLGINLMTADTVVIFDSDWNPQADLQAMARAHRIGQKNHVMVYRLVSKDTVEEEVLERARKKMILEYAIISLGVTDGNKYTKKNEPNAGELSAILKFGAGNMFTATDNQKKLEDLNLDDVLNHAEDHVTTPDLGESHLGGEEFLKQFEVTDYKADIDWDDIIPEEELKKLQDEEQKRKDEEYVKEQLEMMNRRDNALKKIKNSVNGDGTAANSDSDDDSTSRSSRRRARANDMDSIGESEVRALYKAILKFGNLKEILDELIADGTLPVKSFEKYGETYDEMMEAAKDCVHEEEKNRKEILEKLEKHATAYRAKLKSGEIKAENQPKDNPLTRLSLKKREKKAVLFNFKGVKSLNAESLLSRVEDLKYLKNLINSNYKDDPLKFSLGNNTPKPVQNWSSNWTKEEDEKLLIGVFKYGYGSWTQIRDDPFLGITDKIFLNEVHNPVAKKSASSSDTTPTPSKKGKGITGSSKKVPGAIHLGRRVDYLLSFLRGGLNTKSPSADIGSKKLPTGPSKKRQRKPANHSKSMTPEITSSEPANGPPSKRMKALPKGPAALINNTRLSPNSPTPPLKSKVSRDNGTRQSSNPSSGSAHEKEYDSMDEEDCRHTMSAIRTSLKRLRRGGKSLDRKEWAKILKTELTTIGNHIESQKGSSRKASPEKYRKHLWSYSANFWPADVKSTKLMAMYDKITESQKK

Sequence of Sialic acid-binding Ig-like lectin 9 (Homo sapiens) (Q9Y336 whole entry): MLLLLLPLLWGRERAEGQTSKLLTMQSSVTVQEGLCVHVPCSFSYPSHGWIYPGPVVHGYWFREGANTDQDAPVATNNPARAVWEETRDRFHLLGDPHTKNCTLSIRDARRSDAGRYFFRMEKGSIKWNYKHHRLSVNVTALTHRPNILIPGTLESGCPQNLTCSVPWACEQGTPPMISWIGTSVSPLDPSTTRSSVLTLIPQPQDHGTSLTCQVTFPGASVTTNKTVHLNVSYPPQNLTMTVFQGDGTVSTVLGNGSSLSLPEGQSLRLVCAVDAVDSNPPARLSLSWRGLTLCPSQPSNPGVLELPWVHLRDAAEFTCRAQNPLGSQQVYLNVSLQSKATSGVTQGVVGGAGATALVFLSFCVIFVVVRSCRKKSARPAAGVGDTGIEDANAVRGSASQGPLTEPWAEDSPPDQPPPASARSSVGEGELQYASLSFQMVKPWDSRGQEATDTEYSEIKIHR
Sequence of Protein translocase subunit SecA (Escherichia coli (strain K12)) (P10408 whole entry): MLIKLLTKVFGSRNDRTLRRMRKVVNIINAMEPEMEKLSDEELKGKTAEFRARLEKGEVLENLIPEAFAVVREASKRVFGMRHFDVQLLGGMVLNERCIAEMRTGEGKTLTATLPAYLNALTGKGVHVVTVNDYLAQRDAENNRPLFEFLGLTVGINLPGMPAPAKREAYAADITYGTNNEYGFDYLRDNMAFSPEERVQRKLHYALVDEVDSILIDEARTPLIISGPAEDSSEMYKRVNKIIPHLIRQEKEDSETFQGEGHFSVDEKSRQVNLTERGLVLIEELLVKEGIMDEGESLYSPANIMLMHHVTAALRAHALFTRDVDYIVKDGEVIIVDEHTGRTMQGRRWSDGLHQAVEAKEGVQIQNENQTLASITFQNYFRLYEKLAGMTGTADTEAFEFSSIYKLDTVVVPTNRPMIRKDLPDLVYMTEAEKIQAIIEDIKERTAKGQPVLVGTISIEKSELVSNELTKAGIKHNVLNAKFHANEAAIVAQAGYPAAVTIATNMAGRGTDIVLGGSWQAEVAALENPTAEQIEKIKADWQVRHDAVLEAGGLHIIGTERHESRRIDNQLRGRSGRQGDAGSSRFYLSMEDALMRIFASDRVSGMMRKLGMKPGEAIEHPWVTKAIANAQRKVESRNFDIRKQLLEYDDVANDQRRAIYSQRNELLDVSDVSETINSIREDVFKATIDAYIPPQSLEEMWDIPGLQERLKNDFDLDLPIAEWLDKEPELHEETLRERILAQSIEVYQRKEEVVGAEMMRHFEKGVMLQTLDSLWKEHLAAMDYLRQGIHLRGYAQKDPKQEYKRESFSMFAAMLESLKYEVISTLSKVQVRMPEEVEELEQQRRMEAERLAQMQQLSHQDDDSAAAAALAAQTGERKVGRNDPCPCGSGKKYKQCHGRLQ

For `CNS(=O)(=O)c1cccc(C(C)NCc2cccc(OC)c2)c1` (stereo unspecified), the Percent Effect in assay [1] was -3.08%; in [2] it was -5.41%; in [3], 4.16%; in assay [4] it was -2.94%; in [5], -4.3%; in [6] it was -0.417%. Moreover, the Percent Effect in assay [7] is 4.31%; in assay [8] it was 11.2%; in [9], 0%; in assay [10] it was -8.54%; in assay [11] it was -3.26%.

For `CCCN1CCC(N(Cc2ncc(C)o2)C(C)=O)C1` (stereo unspecified), the Percent Effect in [1] was -6.17%; in [2], 0%; in assay [3], -14.9%; in [4], 26.2%; in assay [5] it was 2.05%; in [6] it was -0.744%. For the same molecule, the Percent Effect was 22.6% in assay [7]; 1.11% in assay [8]; 3.23% in assay [9]; 1.24% in assay [10]; -1.33% in assay [11].

Turning to `COc1ccc(CS(=O)(=O)CC(=O)NCc2ccccc2F)cc1F`, the Percent Effect in assay [1] was -3.22%; in assay [2], 7.89%; in [3], 5.57%; in [4], -2.07%; in assay [5], -2.63%; in assay [6] it was 8.28%. The Percent Effect was 17.2% in [7]; -0.495% in [8]; 4.25% in assay [9]; 5.2% in [10]; -2.98% in assay [11].

Consider `CCn1cnnc1C1CCN(C(=O)c2cnc(C3CC3)s2)CC1`, for which the Percent Effect in assay [1] was -2.76%; in assay [2], 17.7%; in [3] it was -5.9%; in assay [4], 9.8%; in [5], 0.85%; in [6], -2.28%. Moreover, the Percent Effect in assay [7] is 3.52%; in assay [8] it was -10.4%; in assay [9], 6.4%; in [10] it was 13.9%; in assay [11], -4.8%.

As to `Cc1cc(C[S+]([O-])CC(=O)NCC(C)C)no1` (stereo unspecified), the Percent Effect in assay [1] was -4.4%; in assay [2], 18.2%; in assay [3], 6.46%; in assay [4], -1.61%; in [5], -2.06%; in [6] it was -2.49%. The Percent Effect was 0.676% in assay [7]; -13.6% in assay [8]; 7.77% in assay [9]; 12.2% in [10]; -5.33% in assay [11].

With `CCN1CCN(C(=O)c2cc(C(=O)OC)nn2-c2ccccc2)CC1`, the Percent Effect was -1.39% in assay [1]; 18.4% in [2]; 3.57% in [3]; -5.6% in assay [4]; -5.26% in [5]; 11.5% in assay [6]. The Percent Effect in assay [7] was 15.2%; in assay [8], 20.6%; in [9], 7.35%; in assay [10], 7.32%; in [11], -8.31%.

Turning to `O=C([C@H]1C[C@@H]2CCN(C3CCOCC3)C[C@@H]2O1)N1CCOCC1`, the Percent Effect is 4.05% in [1]; 5.33% in [2]; -5.76% in assay [3]; 14.3% in assay [4]; -3.48% in [5]; -54.7% in [6]. The Percent Effect in [7] was 16.8%; in [8], -8.99%; in [9] it was 7.29%; in assay [10], 12.5%; in assay [11], -5.71%.

Turning to `CN(Cc1nc(C2CC2)no1)C1CCCN(c2cccnn2)C1` (stereo unspecified), the Percent Effect in assay [1] was -1.65%; in assay [2], -17.7%; in assay [3], 11.7%; in assay [4], 7.67%; in assay [5] it was 1.6%; in assay [6] it was 1.14%. Besides, the Percent Effect in [7] was -0.573%; in assay [8], -0.447%; in assay [9] it was 6.4%; in assay [10] it was 3.8%; in assay [11], 4.91%.

As for `CC(C)c1nc(CN2CCCCC2)cs1`, the Percent Effect is -4.24% in assay [1]; -5.2% in assay [2]; 15.4% in [3]; 0.118% in [4]; -0.686% in [5]; -0.632% in assay [6]. Besides, the Percent Effect is -1.54% in assay [7]; 47.1% in [8]; -2.86% in [9]; -2.35% in [10]; 0.144% in assay [11].

As for `CN(C)C(=O)N1CCN(C(=O)CCc2ccccc2)[C@H]2CS(=O)(=O)C[C@H]21`, the Percent Effect in [1] is -0.417%; in assay [2] it was 5.41%; in assay [3], -5.99%; in assay [4], 6.47%; in assay [5], 4.44%; in [6], -2.86%. Also, the Percent Effect in [7] is 15.3%; in assay [8], 23.4%; in assay [9] it was 8.99%; in assay [10] it was 9.76%; in [11], -2.21%.

In the case of `COc1ccccc1OCC(=O)NCC(O)(c1ccccc1)C1CC1` (stereo unspecified), the Percent Effect in [1] is -4.08%; in [2] it was 13.7%; in assay [3] it was -8.54%; in assay [4], 17%; in assay [5], 2.74%; in assay [6] it was 0.909%. The Percent Effect in [7] was 14%; in assay [8] it was 7.48%; in assay [9], 8.6%; in assay [10], 15%; in assay [11], -5.98%.
